PubChem BioAssay (NCI)
Compounds without any hit were thinned out: in the full panel of roughly 79,000, 15% have a hit. Values without a mark were called inactive. The source made the active and inactive calls. Rule as the data show it: active = growth inhibition above about 70%; inactive = the rest.

Tests used:
[1] = NCI Yeast Anticancer Drug Screen. Data for the rad50 strain (AID 155);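 also: 0% = growth of vehicle-only cultures of the same strain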; conditions: S. cerevisiae rad50 strain growth inhibition, hits give high values
In short: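 DNA repair mutant yeast, compound exposure, growth read-out; inhibition is taken relative to vehicle.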

[2] = NCI Yeast Anticancer Drug Screen. Data for the mec2-1 strain (AID 157); conditions: S. cerevisiae mec2-1 strain, hits give high values
In short: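 Cells of the genetically defined mec2-1 yeast strain are incubated with test compound. Inhibition of growth is calculated against vehicle-treated controls.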

[3] = NCI Yeast Anticancer Drug Screen. Data for the sgs1 mgt1 strain (AID 161);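 also: 0% = growth of cultures given vehicle only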; conditions: S. cerevisiae sgs1 mgt1 strain, hits give high values
In short: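 Mutant yeast exposed to compound; growth scored against vehicle-only wells.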

[4] = NCI Yeast Anticancer Drug Screen. Data for the cln2 rad14 strain (AID 165);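 also: 0% = growth equal to vehicle treated cultures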; conditions: S. cerevisiae cln2 rad14 strain, hits give high values
In short: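 The screen exposed genetically defined yeast (cln2 rad14) to test compounds and scored growth inhibition relative to vehicle-treated controls.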

[5] = NCI Yeast Anticancer Drug Screen. Data for the bub3 strain (AID 167); conditions: S. cerevisiae bub3 mutant strain, hits give high values
In short: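 In this screen, a yeast mutant lacking normal mitotic checkpoint function is challenged with compound. Relative growth versus vehicle gives the inhibition value.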

[6] = NCI Yeast Anticancer Drug Screen. Data for the mlh1 rad18 strain (AID 175); conditions: S. cerevisiae mlh1 rad18 strain growth inhibition, hits give high values
In short: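 Compound-treated yeast growth, normalised to vehicle controls. Strain bears defined DNA repair mutations.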

[7] = at 5.0 µM (retest, dose inferred, filed as 0.5)
[8] = at 50.0 µM (retest, dose inferred, filed as 5.0)

SMILES	growth inhibition [1, 7]	growth inhibition [1, 8]	growth inhibition ([1]; at 50.0 µM)	growth inhibition [2, 7]	growth inhibition [2, 8]	growth inhibition ([2]; at 50.0 µM)	growth inhibition [3, 7]	growth inhibition [3, 8]	growth inhibition ([3]; at 50.0 µM)	growth inhibition [4, 7]	growth inhibition [4, 8]	growth inhibition ([4]; at 50.0 µM)	growth inhibition [5, 7]	growth inhibition [5, 8]	growth inhibition ([5]; at 50.0 µM)	growth inhibition [6, 7]	growth inhibition [6, 8]	growth inhibition ([6]; at 50.0 µM)
O=C(O)CCCCCCCCC(=O)O.[Ag]	99% (active)	99% (active)	90.2% (active)	99% (active)	99% (active)	93% (active)	100% (active)	99% (active)	93.8% (active)	70% (active)	99% (active)	92.2% (active)	99% (active)	99% (active)	92.5% (active)	99% (active)	99% (active)	91.5% (active)
N#CI1OC(C(F)(F)F)(C(F)(F)F)c2ccccc21	72% (active)	98% (active)	45.2%	61%	99% (active)	92.2% (active)	72% (active)	99% (active)	87.7% (active)	53%	99% (active)	88.6% (active)	91% (active)	99% (active)	86.6% (active)	87% (active)	98% (active)	92.3% (active)
Cc1nc(C(N)=S)sc1C(=O)C/C(=N/N)C(=O)Nc1cccc(Cl)c1C	8%	24%	26.1%	-5%	14%	29.6%	-7%	23%	-4.95%	-28%	-15%	-15.2%	5%	23%	6.25%	11%	7%	37.1%
Nc1cc(F)cc(F)c1[N+](=O)[O-]	4%	21%	41%	4%	22%	0.45%	1%	18%	53.3%	-1%	6%	-15.4%	-1%	19%	-1.5%	7%	26%	79.7% (active)
CCCCCCCCCCCC(=O)NN	14%	82% (active)	97.4% (active)	12%	43%	97.6% (active)	6%	68%	98% (active)	-3%	65%	97% (active)	22%	52%	95.3% (active)	8%	82% (active)	97.8% (active)
CCc1ccc2c(-c3ccccc3)c3ccccc3c(-c3ccccc3)c2c1	0%	-4%	-7.9%	3%	-10%	-5.6%	1%	6%	-9.25%	-4%	-11%	34.9%	-4%	-8%	7.35%	-1%	-8%	0.05%
Clc1ccc(CN2COc3c(ccc4cccnc34)C2)c(Cl)c1	2%	91% (active)	98.1% (active)	2%	67%	98.9% (active)	4%	98% (active)	99% (active)	-9%	98% (active)	97.7% (active)	-6%	99% (active)	99% (active)	3%	98% (active)	99.1% (active)
Cc1ccc2cc3ccccc3c(-c3ccccc3)c2c1	5%	-3%	10.6%	-13%	-29%	12.9%	6%	-61%	-9.35%	5%	-16%	37%	-11%	-12%	-1.15%	-2%	0%	-5.65%
COc1ccc(OC)c(/C=C/c2ccnc3ccccc23)c1	-3%	98% (active)	96.3% (active)	-1%	97% (active)	95.3% (active)	-2%	98% (active)	97.2% (active)	-4%	97% (active)	94.3% (active)	-1%	97% (active)	95% (active)	-2%	97% (active)	95.6% (active)
Clc1ccc(C2=CC(c3ccccc3)N3C(=N[C@H]4CCCC[C@@H]43)N2)cc1 (some centres not stated)	8%	6%	55.4%	4%	4%	54.2%	6%	17%	79.2% (active)	11%	33%	32.2%	14%	19%	84.8% (active)	6%	11%	91.8% (active)
CCOC(=O)CC[P+](Cc1ccccc1)(c1ccccc1)c1ccccc1	-32%	14%	64.9%	0%	0%	-1.5%	2%	3%	12.7%	4%	-2%	-15.4%	1%	4%	18.4%	7%	21%	11%
COC(=O)C(CBr)CBr	25%	100% (active)	-20.9%	34%	99% (active)	9.55%	22%	98% (active)	-5.25%	21%	99% (active)	10.7%	47%	100% (active)	5.8%	39%	99% (active)	-14.7%
N#CC1=CN(Cc2ccccc2)C(C#Cc2ccccc2)C=C1 (configuration not stated)	1%	-1%	58.9%	-1%	9%	88.2% (active)	2%	8%	82.2% (active)	-2%	-7%	15.4%	-2%	0%	91% (active)	-2%	4%	83.2% (active)
CN(Cc1cnc2nc(N[Si](C)(C)C)nc(N[Si](C)(C)C)c2n1)c1ccc(C(=O)NC(CCC(=O)O[Si](C)(C)C)C(=O)O[Si](C)(C)C)cc1 (configuration not stated)	19%	89% (active)	91% (active)	66%	97% (active)	98.3% (active)	2%	72% (active)	64.7%	-8%	47%	26%	-4%	90% (active)	69.7%	15%	81% (active)	60.6%
O=C1CC(c2ccccc2)c2c(ccc3ccccc23)O1 (configuration not stated)	-1%	90% (active)	87% (active)	1%	86% (active)	62.2%	-1%	86% (active)	75.2% (active)	6%	77% (active)	45.5%	6%	86% (active)	72% (active)	-1%	88% (active)	72.8% (active)
NC1=NC2=C(CCCC2)C(c2cccs2)S1 (configuration not stated)	57%	82% (active)	65.8%	39%	78% (active)	32.4%	76% (active)	87% (active)	75.7% (active)	45%	49%	37%	38%	74% (active)	61.7%	61%	92% (active)	60.6%
COc1ccccc1OCC(COC(=O)Nc1ccc(C)cc1)OC(=O)Nc1ccc(C)cc1 (configuration not stated)	2%	2%	88.4% (active)	-5%	-5%	82.4% (active)	-18%	-18%	85.2% (active)	-2%	-2%	78.6% (active)	-1%	-1%	85% (active)	-1%	-1%	78.7% (active)
COC1OC(CI)C(OC(c2ccccc2)(c2ccccc2)c2ccccc2)C(OC(c2ccccc2)(c2ccccc2)c2ccccc2)C1OC(c1ccccc1)(c1ccccc1)c1ccccc1 (configuration not stated)	-14%	-6%	96.4% (active)	-17%	-22%	98.5% (active)	-8%	-18%	94.5% (active)	-10%	14%	97.8% (active)	1%	-13%	97% (active)	-17%	11%	95.9% (active)
Cc1ccc(S(=O)(=O)N/N=C/c2cc(I)cc([N+](=O)[O-])c2O)cc1	17%	91% (active)	89.3% (active)	13%	92% (active)	95.8% (active)	23%	93% (active)	97.7% (active)	9%	94% (active)	91.3% (active)	8%	97% (active)	88.8% (active)	21%	94% (active)	96.5% (active)
